In PubChem BioAssay AID485270 (The Scripps Research Institute Molecular Screening Center, 2010) one finds inhibition data, which are given here for 25 compounds.

Structures are written as SMILES. Values joined by “and” are separate entries in the source; they are usually repeats but may differ in a detail not shown here. Equal entries are not always repeated. Hit rate of the full screen: of about 330,000 compounds, about 5,800 (1.8%) were called active. This excerpt belongs to a sample that is enriched for actives. Unmarked numbers belong to inactive results. Rule as the data show it: active = inhibition mostly above about 38% (no sharp cut-off); inactive = mostly below about 40%.

For this assay, the target named is Orexin/Hypocretin receptor type 1 (Homo sapiens) (UniProt O43613). Briefly: blocks the human orexin 1 receptor (AID 485270).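 Also: 0% = agonist challenge alone and 100% = reference antagonist.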 Conditions: OX1R-expressing cells, FRET antagonist read-out; at 6.6 µM; active compounds read high.
Orexin/Hypocretin receptor type 1 (Homo sapiens), sequence (O43613 whole entry, looked up): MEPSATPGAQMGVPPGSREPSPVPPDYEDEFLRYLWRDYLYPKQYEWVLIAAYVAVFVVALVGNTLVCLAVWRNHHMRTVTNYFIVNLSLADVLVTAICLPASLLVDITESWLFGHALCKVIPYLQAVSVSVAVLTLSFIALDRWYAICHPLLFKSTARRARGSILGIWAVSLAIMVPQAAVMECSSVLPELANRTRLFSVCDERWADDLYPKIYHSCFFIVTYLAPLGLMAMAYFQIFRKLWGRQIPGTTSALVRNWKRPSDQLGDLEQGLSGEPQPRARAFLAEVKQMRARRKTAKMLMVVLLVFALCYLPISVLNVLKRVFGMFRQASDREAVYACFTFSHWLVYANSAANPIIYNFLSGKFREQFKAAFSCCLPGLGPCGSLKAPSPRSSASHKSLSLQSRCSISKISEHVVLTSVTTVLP
By inhibition is commonly meant the relative decrease from the control value, in per cent. Take `O=C(COC(=O)c1ccc(F)cc1)NCC1COc2ccccc2O1` (stereo not given): the inhibition is 6.76%.

For `Cc1ccc(C(=O)C[n+]2cc(-c3ccccc3)n3c2CCCCC3)cc1`, the inhibition was 9.82% and 16.5%.

For `CCN(CC(=O)Nc1c(F)cccc1F)C(=O)c1ccc(Sc2nncn2C)c([N+](=O)[O-])c1`, the inhibition is 37%.

As for `Cc1cc(=O)oc(C)c1C(=O)NCc1ccc(F)cc1`, the inhibition was 19.4%.

As for `CN(CCOc1ccc(Br)cc1)CC(=O)Nc1cccc(S(=O)(=O)NC2=NCCC2)c1`, the inhibition is 18.8%.

With `COc1cc(OC)c(C(=O)NNC(=O)c2ccccc2-n2cccc2)cc1OC`, the inhibition was 10.5%.

On to `COc1ccc2[nH]c(=O)c(CN(CC3CCCO3)C(=O)Nc3ccccc3)cc2c1` (stereo not given), for which the inhibition was 5.34%.

As to `CC(Sc1nncn1C)C(=O)NCCC1=CCCCC1` (stereo not given), the inhibition was 5.26%.

With `C[C@H](CO)N1C[C@H](C)[C@H](CN(C)CC2CC2)Oc2ccc(NC(=O)CCN3CCOCC3)cc2C1=O`, the inhibition was -2.5%.

Consider `C=CCn1c(SCc2c(C(=O)OC)sc(N)c2C(=O)OC)nnc1-c1ccc(Cl)cc1`, for which the inhibition was 45.4% (active).

Consider `COc1cc(OC)cc(C(=O)N[C@H](C(=O)NNC(=O)c2ccc(Br)cc2)C(C)C)c1`, for which the inhibition was 6.01%.

`CCOc1ccc(CCNC(=O)C(CC)n2nc(C)n3c(cc4sccc43)c2=O)cc1OCC` (stereo not given): the inhibition is 92.1% (active).

Consider `CCCNC(=O)C1CC(=O)N(c2ccc(OCC(=O)Nc3cccc(C)c3C)cc2)C1` (stereo not given), for which the inhibition is 7.42%.

Turning to `COc1cccc(/C=C2\C=C(c3ccc(C)cc3)OC2=O)c1OC(C)=O`, the inhibition was -6.31%.

Consider `COC(=O)c1ccc(NC(=O)Nc2ccc(C)cc2)cc1`, for which the inhibition was 15.3%.

As to `COc1ccc(CCNC(=O)c2cc3sccc3n2C)cc1OC`, the inhibition was 20.4%.

Take `CCOC(=O)CSc1nnc(-c2ccc([N+](=O)[O-])cc2)o1`: the inhibition is 58.6% (active).

On to `CC1CCCN(C(=O)CN2C(=O)c3ccccc3S2(=O)=O)C1` (stereo not given), for which the inhibition is 1.18%.

Consider `CS(=O)(=O)N(CC(=O)N1CCN(c2cccc(Cl)c2)CC1)c1ccccc1`, for which the inhibition was -2.69%.

As to `O=C(OC1CCOC1=O)c1ccc(-c2nc3ccccc3s2)s1` (stereo not given), the inhibition was 119% (active).

With `COc1ccc(NS(=O)(=O)c2ccc(C(=O)Nc3c(C)n(C)n(-c4ccccc4)c3=O)cc2)cc1`, the inhibition was 8.89%.

As for `CCCCOc1ccc(C(=O)NCC(=O)OCC(=O)c2c(N)n(C)c(=O)n(C)c2=O)cc1`, the inhibition was 4.34%.

As for `CC(OC(=O)c1c(F)cccc1F)C(=O)NCCC1=CCCCC1` (stereo not given), the inhibition is 6.17%.

For `COc1cc(C(=O)OCc2ccc([N+](=O)[O-])cc2)cc(OC)c1OC`, the inhibition is 14.5%.

As to `Cc1ccc(NC(=O)CSc2nnc(-c3cnccn3)n2Cc2ccco2)cc1C`, the inhibition was 18.9%.
